Rows were chosen to be rich in hits. Some 27% of all compounds tested hit in one or more screens of this group.
CYP2C19 inhib – inhibitors of human CYP2C19 | CYP2C19 Supersomes, luciferin-H EGE luminescence, 30 min | inhibition, % at 5 µM | 96,000 compounds, 21% hits;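 active = CYP2C19 inhibition above a set limit at 5 µM in the primary screen, cut at about 50% in these data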;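 also: plate controls were negative control wells for no effect and 2.5 mM tranylcypromine positive control for full effect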
Cav32 inh – blocks human Cav3.2 T-type calcium channel; O95180; Cav3.2-expressing cells, Fluo-4 calcium fluorescence FDSS; hits give low values; AID 449739; B-score at 10 µM; 100,000 compounds, 4% hits;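 active = single-dose well whose peak fluorescence ratio is a statistical outlier from its plate by either plate-standardised score or position-corrected B-score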
Target sequence (O95180 whole entry, looked up): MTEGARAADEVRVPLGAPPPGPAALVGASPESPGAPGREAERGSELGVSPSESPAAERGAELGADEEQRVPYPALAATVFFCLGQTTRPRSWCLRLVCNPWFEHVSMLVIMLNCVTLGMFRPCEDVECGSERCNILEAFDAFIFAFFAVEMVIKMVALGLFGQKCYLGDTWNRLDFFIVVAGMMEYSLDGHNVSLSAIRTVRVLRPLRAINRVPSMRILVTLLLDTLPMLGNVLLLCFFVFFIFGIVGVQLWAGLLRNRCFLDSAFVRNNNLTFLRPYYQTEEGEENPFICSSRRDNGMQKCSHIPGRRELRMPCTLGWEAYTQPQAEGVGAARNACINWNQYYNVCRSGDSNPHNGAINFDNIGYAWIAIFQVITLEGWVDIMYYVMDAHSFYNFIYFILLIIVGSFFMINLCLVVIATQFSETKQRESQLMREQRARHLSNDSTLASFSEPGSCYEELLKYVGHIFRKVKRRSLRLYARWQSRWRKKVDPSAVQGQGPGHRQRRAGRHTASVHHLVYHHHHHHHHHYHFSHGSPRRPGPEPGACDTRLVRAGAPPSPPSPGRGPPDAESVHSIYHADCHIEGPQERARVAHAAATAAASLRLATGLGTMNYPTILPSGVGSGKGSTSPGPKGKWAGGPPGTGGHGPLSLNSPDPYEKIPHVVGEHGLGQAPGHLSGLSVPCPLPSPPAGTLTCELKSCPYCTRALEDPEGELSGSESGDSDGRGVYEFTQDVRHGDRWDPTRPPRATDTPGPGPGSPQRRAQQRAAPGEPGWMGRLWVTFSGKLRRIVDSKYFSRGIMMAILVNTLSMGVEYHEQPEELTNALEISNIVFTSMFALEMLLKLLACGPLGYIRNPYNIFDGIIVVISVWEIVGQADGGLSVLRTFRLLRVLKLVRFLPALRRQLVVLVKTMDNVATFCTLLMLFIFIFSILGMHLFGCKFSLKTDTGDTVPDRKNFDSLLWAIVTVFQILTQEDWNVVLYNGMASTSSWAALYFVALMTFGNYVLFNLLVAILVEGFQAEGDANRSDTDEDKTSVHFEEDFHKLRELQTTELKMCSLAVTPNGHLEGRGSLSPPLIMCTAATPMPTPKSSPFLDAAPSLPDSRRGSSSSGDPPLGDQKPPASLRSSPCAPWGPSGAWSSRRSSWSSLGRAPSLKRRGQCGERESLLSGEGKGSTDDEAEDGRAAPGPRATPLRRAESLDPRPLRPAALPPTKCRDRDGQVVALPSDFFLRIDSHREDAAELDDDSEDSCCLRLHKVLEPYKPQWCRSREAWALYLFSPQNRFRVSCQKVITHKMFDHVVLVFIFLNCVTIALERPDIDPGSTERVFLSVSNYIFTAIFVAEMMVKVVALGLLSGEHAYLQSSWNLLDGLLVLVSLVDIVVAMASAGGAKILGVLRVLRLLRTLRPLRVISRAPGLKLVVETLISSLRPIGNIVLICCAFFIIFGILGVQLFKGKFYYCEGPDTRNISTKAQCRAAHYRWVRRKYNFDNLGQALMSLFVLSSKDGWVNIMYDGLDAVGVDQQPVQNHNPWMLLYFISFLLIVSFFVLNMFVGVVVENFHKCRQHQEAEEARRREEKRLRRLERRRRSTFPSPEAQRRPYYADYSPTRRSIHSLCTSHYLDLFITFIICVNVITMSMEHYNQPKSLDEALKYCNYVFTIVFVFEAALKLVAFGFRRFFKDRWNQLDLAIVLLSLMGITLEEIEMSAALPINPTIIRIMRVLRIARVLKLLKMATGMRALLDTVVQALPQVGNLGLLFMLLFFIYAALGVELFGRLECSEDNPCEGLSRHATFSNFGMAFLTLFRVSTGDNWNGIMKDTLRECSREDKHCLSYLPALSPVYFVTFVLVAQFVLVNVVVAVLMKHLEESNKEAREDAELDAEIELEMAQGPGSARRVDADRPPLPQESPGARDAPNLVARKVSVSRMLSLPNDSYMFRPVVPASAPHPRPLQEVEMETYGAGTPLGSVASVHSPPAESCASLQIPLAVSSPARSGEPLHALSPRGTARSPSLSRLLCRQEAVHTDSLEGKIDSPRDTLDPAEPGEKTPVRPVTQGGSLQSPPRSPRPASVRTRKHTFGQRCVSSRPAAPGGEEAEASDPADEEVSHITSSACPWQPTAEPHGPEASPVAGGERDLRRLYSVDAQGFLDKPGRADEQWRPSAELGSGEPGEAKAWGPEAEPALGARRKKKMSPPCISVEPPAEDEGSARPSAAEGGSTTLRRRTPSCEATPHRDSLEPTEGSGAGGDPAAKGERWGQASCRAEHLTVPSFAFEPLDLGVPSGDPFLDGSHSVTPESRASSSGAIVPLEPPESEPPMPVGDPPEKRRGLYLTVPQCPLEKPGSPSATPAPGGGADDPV
CYP2C19 act – cytochrome P450 2C19 (human) activation; recombinant CYP2C19, luciferin-H EGE luminescence; hits give high values; 0 = fully inhibited enzyme, 1 = untreated enzyme; 96,000 tested, under 10 active; AID 1025; activation factor at 5 µM;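 active = activation factor of at least 2 at 5 µM in the primary screen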;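 also: 0 = wells with 2.5 mM tranylcypromine and 1 = vehicle-only wells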
PTK2B oligo ant – blocks oligomerization of human Pyk2 in cells | Q14289 | Q293 cells, Pyk2 FERM NanoBiT luminescence; hits give low values | z-score (the deposit names both 25 µM and 10 µM) | 99,000 compounds, 0.83% hits | AID 1347419;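 active = Z-score of -3 or lower, scaled per plate to the spread of control and sample wells; inactive = z-score above -3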;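 also: negative z-score means lost luminescence so less FERM oligomerization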
CYP2C9 activ – increases human cytochrome P450 2C9 activity | P11712 | recombinant CYP2C9, luciferin-H conversion, luminescence; hits give high values; factor 1 = untreated enzyme, 0 = blocked | activation factor at 5 µM | 96,000 compounds, 1.4% hits | AID 1024;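 active = activation factor of 2 or more for CYP2C9 at a 5 µM dose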;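 also: 0 = sulfaphenazole-blocked wells and 1 = vehicle-only wells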
CYP2C9 inhib – inhibitors of human CYP2C9. P11712. 96,000 compounds, 20% hits. inhibition, % at 5 µM. CYP2C9 Supersomes, luciferin-H conversion, luminescence;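 active = blocking of liver enzyme CYP2C9 beyond about 50% at 5 µM, limit read from the data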
Numbers without * were called inactive.

For O=C(Nc1ccc(-c2cc3ccccc3oc2=O)c(Cl)c1)c1cccnc1 the results were CYP2C19 inhib 22, Cav32 inh 2.3, CYP2C19 act 0.8, PTK2B oligo ant 2.3, CYP2C9 activ 2.2* and CYP2C9 inhib -120.
`CCCNC(=O)c1ccc(CNc2c(N3CCC(C(=O)OCC)CC3)c(=O)c2=O)cc1` gave CYP2C19 inhib 11, Cav32 inh 0.37, CYP2C19 act 0.9, PTK2B oligo ant -0.42, CYP2C9 activ 0.6 and CYP2C9 inhib 37.
COc1cc(OC)cc(C(=O)NCc2nc(-c3ccccc3)no2)c1 was read as CYP2C19 inhib 73*, Cav32 inh 0.56, CYP2C19 act 0.3, PTK2B oligo ant 0.42, CYP2C9 activ 0.4 and CYP2C9 inhib 61*.
CC(C)[C@H](NC(=O)CCn1nnc2ccccc2c1=O)C(=O)O was read as CYP2C19 inhib -2, Cav32 inh -1.1, CYP2C19 act 1, PTK2B oligo ant -0.89, CYP2C9 activ 1.1 and CYP2C9 inhib -6.
For COc1ccc(CCNc2oc(COc3ccc(Br)cc3)nc2C#N)cc1OC the results were CYP2C19 inhib 34, Cav32 inh -3.4, CYP2C19 act 0.7, CYP2C9 activ 0.5 and CYP2C9 inhib 51*.
CCOc1ccccc1NC(=O)CCC(=O)O was read as CYP2C19 inhib 22, Cav32 inh -0.2, CYP2C19 act 0.8, PTK2B oligo ant -0.37, CYP2C9 activ 0.8 and CYP2C9 inhib 21.
`CC(=O)Nc1ccccc1OCc1nnc(-c2cccs2)o1` gave CYP2C19 inhib 24, Cav32 inh 0.017, CYP2C19 act 0.8, PTK2B oligo ant -0.42, CYP2C9 activ 0.6 and CYP2C9 inhib 36.
COc1ccc(CC(=O)NCc2nnc(SCC(=O)Nc3nccs3)n2-c2ccccc2)cc1 was read as CYP2C19 inhib -1, Cav32 inh -0.52, CYP2C19 act 1, CYP2C9 activ 0.7 and CYP2C9 inhib 28.
For O=C1NCCCC1C(=O)N1CCN(C(=O)C2CCCNC2=O)CC1 (stereo not drawn) the results were CYP2C19 inhib -17, CYP2C19 act 1.2, CYP2C9 activ 1.1 and CYP2C9 inhib -10.
`Cc1cc(C)nc(-n2nc(C)cc2NC(=O)CN2CCc3ccccc3C2)n1` gave CYP2C19 inhib 86*, Cav32 inh -1.7, CYP2C19 act 0.1, PTK2B oligo ant -0.99, CYP2C9 activ 0.1 and CYP2C9 inhib 89*.
Screening CCOc1ccc(-c2nc(C#N)c(N3CCOCC3)o2)cc1 returned CYP2C19 inhib 30, CYP2C19 act 0.7, CYP2C9 activ 0.7 and CYP2C9 inhib 34.
Screening Cc1cc(N2CCOCC2)nc(-c2ccc([N+](=O)[O-])cc2)n1 returned CYP2C19 inhib 22, CYP2C19 act 0.8, PTK2B oligo ant 0.04, CYP2C9 activ 0.9 and CYP2C9 inhib 12.
`COc1cccc(CNc2cnc3ccccc3c2)c1O` gave Cav32 inh -4.5* and PTK2B oligo ant -1.5.
`Cc1cccc(CSc2cccc3cccnc23)c1` gave CYP2C19 inhib 46, Cav32 inh -0.78, CYP2C19 act 0.5, PTK2B oligo ant -2, CYP2C9 activ 1.4 and CYP2C9 inhib -39.
`CSc1ccccc1C(=O)NCCc1ccc(S(=O)(=O)N2CCCCC2)cc1` gave CYP2C19 inhib -8, Cav32 inh -1.6, CYP2C19 act 1.1, PTK2B oligo ant -0.03, CYP2C9 activ 0.6 and CYP2C9 inhib 38.
Cc1cc(C)c[n+](-c2nc3ccccc3nc2C(=C=[N-])C#N)c1 was read as CYP2C19 inhib -3, Cav32 inh 0.18, CYP2C19 act 1, PTK2B oligo ant -1.2, CYP2C9 activ 0.9 and CYP2C9 inhib 10.
For CC1(C)c2ccccc2N2CCC(=O)NC21/C=C/c1ccco1 (stereo not drawn) the results were CYP2C19 inhib 86*, Cav32 inh 0.27, CYP2C19 act 0.1, PTK2B oligo ant -0.1, CYP2C9 activ 0.5 and CYP2C9 inhib 52*.
Screening CCN(Cc1ccccc1)S(=O)(=O)c1ccc(C(=O)N2CCN(c3nc4ccccc4s3)CC2)cc1 returned PTK2B oligo ant -0.8.
`COc1cc(C)c(S(=O)(=O)NCc2cccs2)cc1C` gave CYP2C19 inhib 99*, CYP2C19 act 0, PTK2B oligo ant -0.31, CYP2C9 activ 0.3 and CYP2C9 inhib 66*.
Screening Clc1ccccc1CSc1nnc(Cn2cnc3ccccc32)n1-c1ccccc1 returned CYP2C19 inhib 61*, Cav32 inh -2.2, CYP2C19 act 0.4, PTK2B oligo ant 0.06, CYP2C9 activ 1 and CYP2C9 inhib 2.
Screening COc1ccc(C2(C(=O)N3CCOCC3)CCOCC2)cc1OC returned CYP2C19 inhib 2, Cav32 inh 0.26, CYP2C19 act 1, PTK2B oligo ant -0.66, CYP2C9 activ 1.1 and CYP2C9 inhib -9.
For COc1ccc(OC)c(-n2nnnc2SCC(=O)NCCc2ccccc2)c1 the results were CYP2C19 inhib 60*, Cav32 inh -0.42, CYP2C19 act 0.4, PTK2B oligo ant -0.8, CYP2C9 activ 0.5 and CYP2C9 inhib 54*.
`Cc1cccc(C)c1OCC(O)CN1CCC(CN2C(=O)c3cccc4cccc(c34)C2=O)CC1` (stereo not drawn) gave CYP2C19 inhib 55*, Cav32 inh -3.8, CYP2C19 act 0.4, PTK2B oligo ant 0.31, CYP2C9 activ 0.4 and CYP2C9 inhib 58*.
For CCOc1ccc(CNC(=O)C(CC)n2nc(C)n3c(cc4occc43)c2=O)cc1OC (stereo not drawn) the results were CYP2C19 inhib 20, Cav32 inh -0.32, CYP2C19 act 0.8, PTK2B oligo ant 0.91, CYP2C9 activ 0.3 and CYP2C9 inhib 75*.
For Cc1c(NC(=O)C2(c3ccccc3)CCCC2)c(=O)n(-c2ccccc2)n1C the results were CYP2C19 inhib 7, Cav32 inh 0.85, CYP2C19 act 0.9, PTK2B oligo ant 2.1, CYP2C9 activ 1.1 and CYP2C9 inhib -14.
Screening O=C(O)c1ccccc1-c1ccccc1C(=O)NCCCO returned Cav32 inh 0.0018 and PTK2B oligo ant 0.28.
For O=[n+]1cc(-c2cccc3ccccc23)n([O-])c2c1CCC2 the results were CYP2C19 inhib -9, Cav32 inh 0.38, CYP2C19 act 1.1, PTK2B oligo ant 0.03, CYP2C9 activ 1 and CYP2C9 inhib 2.
`CCOc1ccccc1OCC(=O)OCC(=O)Nc1ncc(Cl)cc1Cl` gave CYP2C19 inhib 28, Cav32 inh -1.1, CYP2C19 act 0.7, PTK2B oligo ant -0.34, CYP2C9 activ 1.1 and CYP2C9 inhib -12.
`COC(=O)c1cc(NC(=O)Nc2cc(OC)ccc2OC)cc(C(=O)OC)c1` gave CYP2C19 inhib 42, Cav32 inh -0.69, CYP2C19 act 0.6, PTK2B oligo ant -0.57, CYP2C9 activ 0.5 and CYP2C9 inhib 51*.

Source: PubChem
